Assay results: PubChem BioAssay (NCI)
About 79,000 compounds went through this panel and 15% of them were active in at least one assay; those are over-represented in the sample as a whole. Values without a mark were called inactive. Active and inactive are the calls of the source. No stated cut-off is given here; in the data, active means growth inhibition above about 70%; inactive means the rest.

Assay: NCI Yeast Anticancer Drug Screen. Data for the rad52 strain (AID 147);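 further: 0% = growth of vehicle-treated control cultures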
Settings: S. cerevisiae rad52 mutant growth inhibition, hits give high values
Experimental: Growth inhibition of yeast strains with defined genetic alterations is measured as a screen for potential anti-cancer activity. Selected strains with alterations in DNA damage repair or cell cycle control were exposed to compounds and growth inhibition was measured relative to vehicle treated controls. The strain used in this assay is rad52

In the case of CC[C@@]1(OC(=O)CCC(=O)O)C(=O)OCc2c1cc1n(c2=O)Cc2cc3ccccc3nc2-1, the growth inhibition (at 1.2 µM) is reported as 78% (active), the growth inhibition (at 3.7 µM) is reported as 87% (active) and the growth inhibition (at 11.0 µM) is reported as 92% (active). For the same molecule, the growth inhibition (at 33.0 µM) was 95% (active) and the growth inhibition (at 100.0 µM) was 94% (active).
Molecule [Pt].c1ccc(P(CCP(c2ccccc2)c2ccccc2)CCP(c2ccccc2)c2ccccc2)cc1 has a growth inhibition (at 1.2 µM) of -15%, a growth inhibition (at 3.7 µM) of 2% and a growth inhibition (at 11.0 µM) of 7%. For the same molecule, the growth inhibition (at 33.0 µM) was 89% (active) and the growth inhibition (at 100.0 µM) was 84% (active).
Molecule Nc1ccc2c(c1)sc1ccccc12 has a growth inhibition (at 1.2 µM) of -3%, a growth inhibition (at 3.7 µM) of 2% and a growth inhibition (at 11.0 µM) of 3%. For the same molecule, the growth inhibition (at 33.0 µM) was 30% and the growth inhibition (at 100.0 µM) was 99% (active).
CC(=O)CC(=O)/C=C/c1cccs1 gave a growth inhibition (at 1.2 µM) of -15%, a growth inhibition (at 3.7 µM) of -8% and a growth inhibition (at 11.0 µM) of 6%. For the same molecule, the growth inhibition (at 33.0 µM) was 26% and the growth inhibition (at 100.0 µM) was 86% (active).
Work on CCC(NC(C)c1ccccc1)C(=O)c1ccc(OCc2ccccc2)c(OCc2ccccc2)c1 (stereo not given) yielded a growth inhibition (at 1.2 µM) of 0%, a growth inhibition (at 3.7 µM) of 7% and a growth inhibition (at 11.0 µM) of 0%. The growth inhibition (at 33.0 µM) was 6% and the growth inhibition (at 100.0 µM) was -18%.
In the case of COc1ccc(/C(C#N)=C/c2ccc(OC)c(OC)c2)cc1, the growth inhibition (at 1.2 µM) is reported as 10%, the growth inhibition (at 3.7 µM) is reported as -6% and the growth inhibition (at 11.0 µM) is reported as -1%. It also gave a growth inhibition (at 33.0 µM) of -13% and a growth inhibition (at 100.0 µM) of 21%.
CCc1nc(N)nc(N)c1-c1ccc(NCCCCCCN)c([N+](=O)[O-])c1 showed a growth inhibition (at 1.2 µM) of -3%, a growth inhibition (at 3.7 µM) of 0% and a growth inhibition (at 11.0 µM) of 2%. It also gave a growth inhibition (at 33.0 µM) of 11% and a growth inhibition (at 100.0 µM) of 32%.
With CC(=O)[O-].O=C([CH-]C(=O)c1ccccc1)c1ccccc1.O=C([CH-]C(=O)c1ccccc1)c1ccccc1.[Sm+3] the growth inhibition (at 1.2 µM) was 4%, the growth inhibition (at 3.7 µM) was -2% and the growth inhibition (at 11.0 µM) was 80% (active). For the same molecule, the growth inhibition (at 33.0 µM) was 97% (active) and the growth inhibition (at 100.0 µM) was 98% (active).
